A number with no mark means an inactive call. Inconclusive results are not listed. Calls of active or inactive are those of the source. Unless noted, calls follow the shape of the dose curve; as a rule, active = well fitted curve in the direction sought with a large enough effect; inconclusive = small, poorly fitted or top-dose-only effect, or another doubt; inactive = no such curve, though single readings can be large; an effect the other way counts as inactive or inconclusive.
Tests used:
[1] = AP1 Signaling Pathway (AID 357; active = well fitted curve in either direction with a large enough effect, not every such curve was filed as active;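 also: ME-180 reporter cells stimulated with EGF at its EC50 level; % is scaled to controls: 0 for no effect and ±100 for the full control effect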); conditions: ME-180 AP-1-bla reporter, EGF-induced, beta-lactamase ratio, 5 h; at 7.69 µM (top of the series) unless noted
Outline: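 AP-1-bla ME-180 cells, Opti-MEM + 0.5% dialyzed FBS, plated overnight 37 °C. Cpd titration + EC50 EGF, 5 h 37 °C. CCF4 2.5 h RT; ex 405, em 460/530 ratio → %activity, AC50.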

[2] = NFAT Signaling Pathway (AID 444; active = well fitted curve in either direction with a large enough effect, not every such curve was filed as active;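 also: carbachol stimulus at about its EC50 of 1 µM final; % is scaled to controls: 0 for no effect and ±100 for the full control effect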); conditions: Jurkat NFAT-bla M1, carbachol, beta-lactamase ratio, 5 h; at 7.69 µM (top of the series) unless noted
Outline: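 Read-out: CCF4 FRET ratio (460 nm/530 nm) after 1 h RT dye loading, used for %activity and AC50 from titration series. Cells: Jurkat NFAT-β-lactamase/M1 line, treated with compound plus 1 uM carbachol for 5 h, 37 °C.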

[3] = Stat Signaling Pathway (AID 446; active = well fitted curve in either direction with a large enough effect, not every such curve was filed as active;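 also: ME-180 cervical cancer cells given 40 pM IL-6 alongside compound; SIE-controlled beta-lactamase reporter measured as 460/530 nm FRET emission ratio; % is scaled to controls: 0 for no effect and ±100 for the full control effect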); conditions: ME-180 SIE beta-lactamase reporter, IL-6 stimulated, 5 h; at 7.69 µM (top of the series) unless noted
Outline: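 Reporter line: ME-180 cervical carcinoma, SIE-beta-lactamase. Treatment: compound with 40 pM IL-6, 5 hrs, 37 C, in low-serum OPTI-MEM with 10 mM HEPES pH 7.3. Detection: 460/530 nm fluorescence.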

[4] = biological target: Glucocorticoid receptor (Homo sapiens) (UniProt P04150); assay: GR-GFP Redistribution (AID 450;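 active = compounds whose dose series gives a full or clear partial fitted curve of increased nuclear translocation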; also: potency is read from the fitted curve at half-maximal effect); conditions: U2OS GR-GFP nuclear translocation, laser cytometry, 2 h
Chain of Glucocorticoid receptor (Homo sapiens) (P04150 whole entry, looked up, the tested form may be a part): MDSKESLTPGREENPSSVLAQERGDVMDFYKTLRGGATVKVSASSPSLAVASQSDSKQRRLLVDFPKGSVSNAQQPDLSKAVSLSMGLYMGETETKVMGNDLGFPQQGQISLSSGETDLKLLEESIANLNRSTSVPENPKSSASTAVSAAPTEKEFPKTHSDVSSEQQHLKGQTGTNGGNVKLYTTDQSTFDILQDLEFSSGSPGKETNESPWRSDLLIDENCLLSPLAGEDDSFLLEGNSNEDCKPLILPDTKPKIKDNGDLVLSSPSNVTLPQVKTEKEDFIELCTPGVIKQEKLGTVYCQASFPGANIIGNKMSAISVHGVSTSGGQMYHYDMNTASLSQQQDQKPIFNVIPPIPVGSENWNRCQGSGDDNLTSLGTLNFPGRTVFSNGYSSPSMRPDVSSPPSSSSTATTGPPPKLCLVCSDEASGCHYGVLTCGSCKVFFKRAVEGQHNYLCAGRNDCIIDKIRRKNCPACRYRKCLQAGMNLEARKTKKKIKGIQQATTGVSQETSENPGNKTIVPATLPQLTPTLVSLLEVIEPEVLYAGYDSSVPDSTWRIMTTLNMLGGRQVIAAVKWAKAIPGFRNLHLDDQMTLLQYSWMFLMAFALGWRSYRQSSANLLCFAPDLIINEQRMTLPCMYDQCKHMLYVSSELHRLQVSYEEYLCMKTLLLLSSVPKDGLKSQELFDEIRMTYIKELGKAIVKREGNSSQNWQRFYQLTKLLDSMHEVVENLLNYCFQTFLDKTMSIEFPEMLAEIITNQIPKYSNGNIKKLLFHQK

[5] = biological target: Glucocorticoid receptor (Homo sapiens) (UniProt P04150); assay: GR-EFC Redistribution (AID 451; calls by dose curve; also: potency is read from the fitted curve at half-maximal effect); conditions: CHO-K1 GR-EFC translocation, beta-gal luminescence, 2 h
Outline: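 Translocation of GR-ED fusion to nuclear EA restores b-gal, read by luminescence after 1 h room-temperature detection. Engineered CHO-K1 biosensor cells, 1,000/well, exposed 2 h at 37 C to titrations up to 46 uM final.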

[6] = biological target: Mitogen-activated protein kinase 10 (Mus musculus) (UniProt Q61831); assay: JNK3 AlphaScreen Assay (AID 530; active = well fitted curve in either direction with a large enough effect, not every such curve was filed as active;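 also: kinase came from lysate of stimulated human HepG2 cells; signal reports phosphorylation of biotinylated GST-cJun 1-79 at Ser73 with 10 µM ATP; % is scaled to controls: 0 for no effect and ±100 for the full control effect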)
Outline: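 Compound titrations were preincubated 15 minutes at room temperature with substrate, antibody and pre-activated JNK3-containing HepG2 lysate. Reactions were started with 10 uM ATP and stopped with EDTA-containing bead buffer for AlphaScreen detection.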

[7] = biological target: 3',5'-cyclic-AMP phosphodiesterase 4B (Homo sapiens) (UniProt Q07343); assay: qHTS Assay for Inhibitors of PDE-IV (AID 607; active = well fitted activation curve with a large enough effect in the main read-out, with a control signal flat, not every such curve was filed as active; also: % of control where 0% means no effect)
Chain of 3',5'-cyclic-AMP phosphodiesterase 4B (Homo sapiens) (Q07343 whole entry, looked up): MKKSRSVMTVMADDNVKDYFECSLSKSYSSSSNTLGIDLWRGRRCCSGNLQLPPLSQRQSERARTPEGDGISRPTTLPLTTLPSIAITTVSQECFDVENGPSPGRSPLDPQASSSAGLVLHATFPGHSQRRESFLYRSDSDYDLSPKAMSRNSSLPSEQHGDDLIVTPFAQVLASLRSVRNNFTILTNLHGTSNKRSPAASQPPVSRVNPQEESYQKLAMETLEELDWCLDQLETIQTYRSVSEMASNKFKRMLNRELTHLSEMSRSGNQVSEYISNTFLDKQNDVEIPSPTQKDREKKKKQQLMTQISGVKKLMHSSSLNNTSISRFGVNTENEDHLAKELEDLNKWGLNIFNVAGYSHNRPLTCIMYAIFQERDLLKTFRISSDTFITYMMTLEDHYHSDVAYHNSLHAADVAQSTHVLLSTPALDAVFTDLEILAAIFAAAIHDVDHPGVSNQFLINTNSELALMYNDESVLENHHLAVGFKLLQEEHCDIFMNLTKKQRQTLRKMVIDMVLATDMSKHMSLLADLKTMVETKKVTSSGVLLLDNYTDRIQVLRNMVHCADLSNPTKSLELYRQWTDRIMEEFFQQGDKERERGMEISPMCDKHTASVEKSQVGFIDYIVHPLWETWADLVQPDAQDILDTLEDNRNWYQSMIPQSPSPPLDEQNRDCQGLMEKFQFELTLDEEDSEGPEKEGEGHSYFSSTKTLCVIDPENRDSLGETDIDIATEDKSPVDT
Outline: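 Cell-based read-out of cAMP via a modified cyclic nucleotide-gated channel and membrane potential dye (535/590 nm) in HEK293 cells expressing PDE4 endogenously. Compounds tested up to 22.9 uM final; 100 uM RO 20-1724 reference.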

[8] = biological target: Dual specificity protein kinase CLK4 (Homo sapiens) (UniProt Q9HAZ1); assay: qHTS Assay for Inhibitors of CDC-like Kinase 4 (ADP-FP Assay) (AID 1795); also: nearly all actives have a fitted effect of over 60% in size; also: potency is read from the fitted curve at half-maximal effect
Chain of Dual specificity protein kinase CLK4 (Homo sapiens) (Q9HAZ1 whole entry, looked up): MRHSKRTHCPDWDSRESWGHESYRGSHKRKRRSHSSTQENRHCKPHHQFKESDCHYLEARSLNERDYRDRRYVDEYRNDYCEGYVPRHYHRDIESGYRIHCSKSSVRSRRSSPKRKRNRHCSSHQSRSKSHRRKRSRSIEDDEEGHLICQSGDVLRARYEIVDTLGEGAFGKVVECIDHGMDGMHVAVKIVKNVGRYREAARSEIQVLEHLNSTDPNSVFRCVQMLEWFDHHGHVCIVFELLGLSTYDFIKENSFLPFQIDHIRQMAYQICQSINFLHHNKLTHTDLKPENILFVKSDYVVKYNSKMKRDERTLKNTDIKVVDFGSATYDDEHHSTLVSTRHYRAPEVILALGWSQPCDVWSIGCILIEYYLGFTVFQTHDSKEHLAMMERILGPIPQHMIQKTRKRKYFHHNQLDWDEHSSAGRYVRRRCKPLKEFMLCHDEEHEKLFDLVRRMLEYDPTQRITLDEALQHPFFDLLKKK
Outline: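 Inhibition of ADP formation by 6.25 nM Clk4 is measured using 1 uM ATP and 100 uM RS repeat peptide over one hour. Produced ADP displaces a fluorescent tracer from antibody, lowering polarization.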

[9] = biological target: Ubiquitin carboxyl-terminal hydrolase 1 (Homo sapiens) (UniProt O94782); assay: Inhibitors of USP1/UAF1: Pilot qHTS (AID 504865);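 also: rhodamine fluorescence freed from ubiquitin-rhodamine substrate followed over time; top concentration of the series differs between compounds; % is scaled to controls: 0 for no effect and ±100 for the full control effect; nearly all actives have a fitted effect of over 35% in size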
Chain of Ubiquitin carboxyl-terminal hydrolase 1 (Homo sapiens) (O94782 whole entry, looked up): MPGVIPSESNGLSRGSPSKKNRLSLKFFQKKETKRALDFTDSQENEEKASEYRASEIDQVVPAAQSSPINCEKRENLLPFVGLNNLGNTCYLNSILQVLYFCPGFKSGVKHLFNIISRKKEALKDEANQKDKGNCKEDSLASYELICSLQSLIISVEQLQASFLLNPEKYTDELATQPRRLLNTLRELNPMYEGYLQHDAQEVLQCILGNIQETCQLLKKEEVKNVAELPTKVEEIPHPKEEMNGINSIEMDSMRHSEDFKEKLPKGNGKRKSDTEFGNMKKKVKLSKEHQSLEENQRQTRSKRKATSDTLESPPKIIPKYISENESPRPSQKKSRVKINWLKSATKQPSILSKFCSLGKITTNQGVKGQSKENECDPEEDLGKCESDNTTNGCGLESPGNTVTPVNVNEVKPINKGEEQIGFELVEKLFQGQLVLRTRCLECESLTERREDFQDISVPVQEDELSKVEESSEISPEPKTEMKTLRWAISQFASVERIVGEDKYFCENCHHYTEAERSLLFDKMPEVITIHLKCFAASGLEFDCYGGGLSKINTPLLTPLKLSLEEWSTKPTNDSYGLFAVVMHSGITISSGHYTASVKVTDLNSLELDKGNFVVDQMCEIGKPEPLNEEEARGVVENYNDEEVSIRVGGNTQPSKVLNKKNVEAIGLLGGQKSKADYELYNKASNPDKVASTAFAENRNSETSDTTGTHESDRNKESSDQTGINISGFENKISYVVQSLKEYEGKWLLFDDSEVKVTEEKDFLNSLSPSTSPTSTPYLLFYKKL
Outline: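 Kinetic fluorescence assay: 1nM USP1/UAF1, 15 min compound preincubation, then 150nM Ub-Rho; 480/540 nm.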

[10] = Primary qHTS for small molecule stabilizers of the endoplasmic reticulum resident proteome: Secreted ER Calcium Modulated Protein (SERCaMP) assay (AID 1508630); also: % is scaled to controls: 0 for no effect and ±100 for the full control effect
Outline: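 GLuc-SERCaMP-expressing SH-SY5Y cells, pretreated 16 h with compound, are challenged with thapsigargin to empty ER calcium stores; after 4 h, coelenterazine is added directly to the medium and luminescence is imaged.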

[11] = biological target: Lysosomal acid glucosylceramidase (Homo sapiens) (UniProt P04062); assay: Glucocerebrosidase-p2 (AID 348; in the data active = potency below about 10 µM; also: potency is read from the fitted curve at half-maximal effect); conditions: purified GBA, blue fluorogenic substrate, 40 min
Chain of Lysosomal acid glucosylceramidase (Homo sapiens) (P04062 whole entry, looked up): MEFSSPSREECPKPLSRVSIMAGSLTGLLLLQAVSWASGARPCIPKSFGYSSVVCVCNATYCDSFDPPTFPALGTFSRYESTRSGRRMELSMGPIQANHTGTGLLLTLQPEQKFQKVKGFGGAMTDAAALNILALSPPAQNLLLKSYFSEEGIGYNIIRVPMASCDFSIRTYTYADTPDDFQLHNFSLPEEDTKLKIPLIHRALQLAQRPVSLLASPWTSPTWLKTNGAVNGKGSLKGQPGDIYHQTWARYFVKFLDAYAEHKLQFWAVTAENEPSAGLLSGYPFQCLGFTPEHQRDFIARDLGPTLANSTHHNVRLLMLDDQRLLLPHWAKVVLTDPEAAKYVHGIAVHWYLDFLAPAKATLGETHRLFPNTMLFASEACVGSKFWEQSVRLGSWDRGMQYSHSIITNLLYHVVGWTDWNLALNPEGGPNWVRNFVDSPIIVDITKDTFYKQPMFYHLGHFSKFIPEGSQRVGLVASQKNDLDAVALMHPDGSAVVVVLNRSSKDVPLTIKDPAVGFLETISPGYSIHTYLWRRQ
Outline: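 Compounds titrated from 0.6 nM upwards against 0.2 nM enzyme in pH 5.9 citric acid/KH2PO4, taurocholate, tween-20; blue fluorogenic substrate 80 uM, 40 min room temperature, stopped and read Ex 365/Em 440 for AC50.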

[12] = biological target: Cytochrome P450 1A2 (Homo sapiens) (UniProt P05177); assay: p450-cyp1a2 (AID 410; calls by dose curve; also: potency is read from the fitted curve at half-maximal effect)
Chain of Cytochrome P450 1A2 (Homo sapiens) (P05177 whole entry, looked up): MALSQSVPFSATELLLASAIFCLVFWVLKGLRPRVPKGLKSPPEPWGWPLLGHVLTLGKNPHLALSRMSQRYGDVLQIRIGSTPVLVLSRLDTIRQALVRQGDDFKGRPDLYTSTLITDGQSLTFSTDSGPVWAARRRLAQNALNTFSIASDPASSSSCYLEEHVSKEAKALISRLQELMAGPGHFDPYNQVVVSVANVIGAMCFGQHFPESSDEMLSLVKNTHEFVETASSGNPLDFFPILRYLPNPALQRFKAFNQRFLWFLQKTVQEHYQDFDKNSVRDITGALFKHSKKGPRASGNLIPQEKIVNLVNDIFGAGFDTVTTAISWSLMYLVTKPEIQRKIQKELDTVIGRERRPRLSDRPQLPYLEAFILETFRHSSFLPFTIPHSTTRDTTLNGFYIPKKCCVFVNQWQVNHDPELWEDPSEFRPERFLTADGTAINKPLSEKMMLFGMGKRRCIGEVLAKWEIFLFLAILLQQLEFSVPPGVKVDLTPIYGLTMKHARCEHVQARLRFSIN
Outline: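 Luminescent readout of luciferin formed from Luciferin-ME by human CYP1A2; data normalized against complete inhibition by 57 uM furafylline. Enzyme 20nM, substrate 100uM at Km, 100mM KPO4 buffer, 60 min reaction at room temperature.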

[13] = biological target: Cytochrome P450 2C9 (Homo sapiens) (UniProt P11712); assay: qHTS Assay for Inhibitors and Substrates of Cytochrome P450 2C9 (AID 883); also: nearly all actives have a fitted effect of over 60% in size; also: potency is read from the fitted curve at half-maximal effect
Outline: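 Luminescent read-out of deoxyluciferin hydroxylation, normalized to 57uM sulphaphenazole (AC100). Reaction: 10nM enzyme, 100uM Luciferin-H (equal to KM), 25mM KPO4, 10 min compound preincubation, then 60 min with NADPH regeneration, both at 37C.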

[14] = biological target: Cytochrome P450 2C19 (Homo sapiens) (UniProt P33261); assay: qHTS Assay for Inhibitors and Substrates of Cytochrome P450 2C19 (AID 899); also: potency is read from the fitted curve at half-maximal effect; nearly all actives have a fitted effect of over 60% in size
Chain of Cytochrome P450 2C19 (Homo sapiens) (P33261 whole entry, looked up): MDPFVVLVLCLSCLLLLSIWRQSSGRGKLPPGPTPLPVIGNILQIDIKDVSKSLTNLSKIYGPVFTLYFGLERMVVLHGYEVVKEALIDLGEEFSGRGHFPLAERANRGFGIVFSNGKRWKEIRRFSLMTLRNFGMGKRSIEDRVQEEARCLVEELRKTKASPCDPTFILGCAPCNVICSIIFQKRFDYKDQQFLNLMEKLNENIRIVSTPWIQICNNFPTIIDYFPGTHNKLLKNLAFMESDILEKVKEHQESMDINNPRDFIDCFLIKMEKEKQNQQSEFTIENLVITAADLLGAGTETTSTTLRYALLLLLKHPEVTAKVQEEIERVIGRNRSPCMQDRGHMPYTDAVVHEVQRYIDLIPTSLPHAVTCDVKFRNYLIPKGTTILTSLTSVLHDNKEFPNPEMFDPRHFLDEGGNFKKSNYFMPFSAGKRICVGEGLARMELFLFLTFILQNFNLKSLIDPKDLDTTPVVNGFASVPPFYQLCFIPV
Outline: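 Luminescence readout of luciferin formed from 10uM Luciferin-H EGE (KM level) by 5 nM CYP2C19 in 50mM KPO4. 60 min NADPH-driven reaction at 37C after 10 min compound preincubation; data scaled to 57uM ketoconazole inhibition.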

[15] = biological target: Cytochrome P450 3A4 (Homo sapiens) (UniProt P08684); assay: qHTS Assay for Inhibitors and Substrates of Cytochrome P450 3A4 (AID 884); also: potency is read from the fitted curve at half-maximal effect; nearly all actives have a fitted effect of over 50% in size
Chain of Cytochrome P450 3A4 (Homo sapiens) (P08684 whole entry, looked up): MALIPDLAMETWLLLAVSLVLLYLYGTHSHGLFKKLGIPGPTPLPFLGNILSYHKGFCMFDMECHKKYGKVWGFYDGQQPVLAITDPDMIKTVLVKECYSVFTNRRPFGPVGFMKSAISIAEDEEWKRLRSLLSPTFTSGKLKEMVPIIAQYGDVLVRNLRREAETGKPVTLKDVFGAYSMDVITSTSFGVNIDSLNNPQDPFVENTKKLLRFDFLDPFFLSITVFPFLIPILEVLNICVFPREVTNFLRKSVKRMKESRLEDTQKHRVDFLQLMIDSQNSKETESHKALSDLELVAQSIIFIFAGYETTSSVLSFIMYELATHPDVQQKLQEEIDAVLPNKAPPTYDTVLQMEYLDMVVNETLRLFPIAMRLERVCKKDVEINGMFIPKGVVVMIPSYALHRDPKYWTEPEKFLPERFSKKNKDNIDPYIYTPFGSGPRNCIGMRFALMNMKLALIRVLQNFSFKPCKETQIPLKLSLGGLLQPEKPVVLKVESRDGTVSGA
Outline: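 20 nM human CYP3A4 with 25 uM Luciferin-PPXE (at KM) in 200 mM KPO4, preincubated 10 min with compound; NADPH regeneration started a 60 min RT reaction. Luciferin detected by luminescence, normalized to 57 uM ketoconazole as full inhibition.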

[16] = biological target: Cytochrome P450 3A4 (Homo sapiens) (UniProt P08684); assay: qHTS Assay for Activators of Cytochrome P450 3A4 (AID 885); also: nearly all actives have a fitted effect of over 65% in size
Outline: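 Signal was normalized against complete inhibition by 57 uM ketoconazole. The reaction used 20nM CYP3A4 with 25uM Luciferin-PPXE, 10-min compound preincubation and a 60-min NADPH-supported step at RT.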

[17] = biological target: Cytochrome P450 2D6 (Homo sapiens) (UniProt P10635); assay: qHTS Assay for Inhibitors and Substrates of Cytochrome P450 2D6 (AID 891); also: potency is read from the fitted curve at half-maximal effect; nearly all actives have a fitted effect of over 60% in size
Outline: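 Human CYP2D6 (5 nM) with 30 uM Luciferin-ME EGE (at Km) in 100 mM KPO4, compound preincubated 10 min, then NADPH regeneration system for 60 min at room temperature. Luciferin read by luminescence; normalized to 1.43 uM quinidine.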

[18] = Confirmation and Secondary Assay for Modulators of Hemoglobin Beta Chain Splicing at IVS2 654 locus (AID 910);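 also: HeLa cells stably carrying EGFP split by mutant beta-globin IVS2-654 intron; per-well total GFP intensity by laser scanning cytometry after 2-day treatment; % of control where 0% means no effect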
Outline: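 Readout: per-well total peak green fluorescence (488 nm ex, 500–520 nm em) from objects 5–250 µm, reflecting correct splicing of an EGFP-654 reporter. Compounds were applied for 2 days at 37 °C to overnight-plated HeLa EGFP-654 cells; controls were DMSO and 500 nM IVS2-654 PNA.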

[19] = qHTS Assay for Identification of Small Molecule Agonists for Hypoxia Response Element Signaling Pathway (AID 914; active = well fitted activation curve with a large enough effect in the signal ratio, with a control signal flat, not every such curve was filed as active; the % refers to the signal ratio; also: potency is read from the fitted curve at half-maximal effect); conditions: ME-180 (cervical carcinoma) HRE-bla reporter, beta-lactamase ratio, CoCl2, 17 h; activation: stronger effect = higher value
Outline: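 Reporter activity (beta-lactamase, CCF4 460nm/530nm ratio) in HRE-bla ME-180 cells is recorded after 17 h compound exposure with EC50 CoCl2 at 37 degrees Celsius. AC50 values come from titration data.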

Row | Compound | activity change, negative = inhibition [1] [%] | activity change, negative = inhibition [2] [%] | activity, negative = inhibition [3] [%] | Potency [4] [µM] | Potency [5] [µM] | Potency [6] | Potency [7] | Potency [8] | Potency [9] | outcome [10] | Potency [11] [µM] | Potency [12] | activity change, negative = inhibition [13] | Potency [14] | Potency [15] | Potency [16] | Potency [17] | Potency [18] | Potency [13] | Potency [19]
1 | COc1ccc2[nH]cc(CCNc3cc(-c4ccccc4CN(C)C)ncn3)c2c1 | 14.9 | -12.7 | 6.88 | > 46 | > 46 | inactive | inactive | inactive | inactive | inactive |  |  |  |  |  |  |  |  |  | 
2 | CN(C)C(=O)c1ccc(-c2ccc3ncnc(N(C)Cc4ccco4)c3c2)cc1 |  | 8.43 | -9.98 | > 46 | > 46 | inactive |  | 7.08 µM (active) | inactive | inactive | > 11.4 |  |  |  |  |  |  |  |  | 
3 | CN(C)c1nc(-c2ccccc2C(F)(F)F)nc2ccccc12 |  | 0.537 | 7.02 | > 46 | > 46 | inactive | inactive | inactive | inactive | inactive | > 11.4 | 0.251 µM (active) | 37.2% [at 2.29 µM] |  |  |  |  |  |  | 
4 | FC(F)(F)c1ccccc1-c1cc(NCc2cccs2)ncn1 | -3.47 | -14.8 | 5.97 | > 46 | > 46 | inactive | inactive | inactive | inactive | inactive |  | 3.98 µM (active) |  | 0.794 µM (active) |  |  |  |  |  | 
5 | COc1ccc2[nH]cc(CCNc3ccnc(-c4ccccc4C)n3)c2c1 | -8.02 | 8.54 | -1.84 | > 46 | > 46 | inactive | inactive | inactive | inactive | inactive |  | 0.316 µM (active) |  | 2.51 µM (active) | 3.16 µM (active) | inactive | 2.51 µM (active) |  |  | 
6 | COc1cccc(-c2nccc(NCc3ccc(OC)cc3OC)n2)c1 | -28.1 | -2.27 | -11.4 | > 46 | > 46 | inactive |  | inactive | inactive | inactive |  | 1 µM (active) |  | 2.51 µM (active) |  | inactive |  |  |  | 
7 | CN(C)C(=O)c1ccc(-c2ccc3ncnc(Nc4ccccc4)c3c2)cc1 |  |  | 0.91 | > 46 | > 46 | inactive | inactive | inactive | inactive | inactive | > 11.4 | 15.8 µM (active) |  |  |  | inactive |  |  |  | 
8 | Cc1cnc(CNc2cc(-c3c(C)noc3C)ncn2)cn1 | 23.4 | 7.12 | 12.1 | > 46 | > 46 | inactive | inactive | inactive | inactive | inactive | > 11.4 |  |  |  |  |  |  |  |  | 
9 | Cc1cnc(CNc2cc(-c3cccnc3)ncn2)cn1 | -14.2 | -1.2 | -0.57 | > 46 | > 46 | inactive | inactive | inactive | inactive | inactive |  | 15.8 µM (active) |  |  |  | inactive |  |  |  | 
10 | N#Cc1cccc(-c2cc(-n3ccnc3)ncn2)c1 | 0.101 | 4.55 | 10.7 | > 46 | > 46 | inactive | inactive |  | inactive | inactive | > 11.4 | 0.126 µM (active) |  | 0.158 µM (active) | 0.398 µM (active) | inactive |  | inactive |  | 
11 | COc1cccc(-c2cncnc2NCCc2cnc[nH]2)c1 | -20.9 | -4.17 | -17 | > 46 | > 46 | inactive | inactive |  | inactive | inactive | > 11.4 | 0.398 µM (active) |  |  | 0.631 µM (active) | inactive | 7.94 µM (active) | inactive | 0.251 µM (active) | 
12 | CCNc1ncc2nc(-c3ccc(Cl)cc3)c(=O)n(Cc3cccs3)c2n1 |  |  |  | > 9.22 | > 46 | inactive |  | inactive | inactive | inactive | > 11.4 |  |  |  |  |  |  |  |  | 
13 | N#Cc1cccc(-c2cc(NCc3cccnc3)ncn2)c1 | 11.5 | 3.13 | -25.4 | > 46 | > 46 | inactive | inactive |  | inactive | inactive | > 11.4 | 0.0398 µM (active) |  |  | 2.51 µM (active) | inactive |  |  |  | 
14 | Clc1ccccc1-c1nc(NCCN2CCOCC2)c2ccccc2n1 | 16 | -7.69 | -5.23 | > 46 | > 46 | inactive | inactive | inactive | inactive | inactive |  | 12.6 µM (active) |  |  |  | inactive |  |  |  | 3.16 µM (active)

— PubChem BioAssay (NCATS)
